Potency and activity, negative = inhibition data for 97 compounds are collected here from PubChem BioAssay AID504332 (National Center for Advancing Translational Sciences (NCATS), 2011).

Values joined by “and” are separate entries in the source; they are usually repeats but may differ in a detail not shown here. Identical values can stand only once. The campaign covered roughly 350,000 compounds. About 31,000 (8.9%) were called active. Entries that show only a call come without a potency. Roughly 15% stayed inconclusive and do not appear here. Calls come from the whole dose curve; as a rule, active = well fitted inhibition curve with a large enough effect; inconclusive = small, poorly fitted or top-dose-only effect; inactive = no such curve, though single readings can be large or run the other way. Only a selection was taken, and actives are over-represented in it overall. A structure can be active in one record and inactive in another.
Potency is the fitted concentration of half-maximal effect.

Chain of Histone-lysine N-methyltransferase EHMT2 (Homo sapiens) (Q96KQ7 913-1193 limits assumed): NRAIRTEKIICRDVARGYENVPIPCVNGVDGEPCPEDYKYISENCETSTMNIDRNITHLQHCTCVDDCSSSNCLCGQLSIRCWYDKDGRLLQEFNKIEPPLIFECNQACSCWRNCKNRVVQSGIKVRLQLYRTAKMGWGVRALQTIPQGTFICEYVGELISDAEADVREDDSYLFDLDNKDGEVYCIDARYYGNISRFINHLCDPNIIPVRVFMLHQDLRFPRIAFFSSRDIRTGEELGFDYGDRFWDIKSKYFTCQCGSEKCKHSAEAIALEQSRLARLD

The assay addresses Histone-lysine N-methyltransferase EHMT2 (Homo sapiens) (UniProt Q96KQ7). The assay is described as follows: qHTS Assay for Inhibitors of Histone Lysine Methyltransferase G9a. Note: nearly all actives have a fitted effect of over 75% in size. The settings on record: G9a H3K9 monomethylation, AlphaScreen, 2 h; series mostly up to 59 µM. In a few lines:
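AlphaScreen detection with an anti-monomethyl H3K9 antibody quantified product after a 2 h room-temperature reaction containing 500 nM biotinylated H3K9 peptide, 20 µM SAM and 20 nM enzyme, which had been preincubated 15 min with compound.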
For orientation: Quantitative high-throughput screening tests each substance at several concentrations.
As to `CCc1nn(CC(=O)NCC(C)c2ccccc2)c(=O)c2cc3occc3n12` (configuration not stated), the Potency result is “inactive”.

As to `O=C(CCc1nnc(Cc2ccc3c(c2)OCO3)o1)NCCc1ccccc1Cl`, the activity, negative = inhibition is 27.8% [at 0.501 µM] (inactive).

For the compound `COc1cc(/C=C2/C(=O)ON=C2C)ccc1OCc1cccc(F)c1`, the Potency was 50.1 µM (active).

As to `CCOC(=O)C1=C(N)N(c2ccc(C)cc2)C2=C(C(=O)CCC2)C1c1cccs1` (configuration not stated), the Potency entry was “inactive”.

In the case of `Cc1ccccc1CNC(=O)Cn1c(C)c2cnn(-c3ccccc3)c(=O)c2c1C`, the Potency result was “inactive”.

With `Cc1cc([N+](=O)[O-])nn1Cc1ccc(F)cc1`, the Potency result is “inactive”.

Consider `COC(=O)c1cccc(C(=O)N2CCC(CCC(=O)NCc3ccc(F)cc3)CC2)c1`, for which the activity, negative = inhibition is -0.66% [at 102 µM] (inactive).

Take `Cc1ccc(-c2nn3c(=O)cc(CN4CCN(C(=O)Nc5cccc(C(F)(F)F)c5)CC4)nc3s2)cc1`: the Potency result was “inactive”.

For the compound `CCc1ccc(S(=O)(=O)NCC(O)COc2ccc(OC)cc2)cc1` (configuration not stated), the Potency entry was “inactive”.

As to `Cc1c2cnn(-c3ccccc3)c(=O)c2c(C)n1C(C)C(=O)Nc1ccc(Br)cc1F` (configuration not stated), the Potency entry was “inactive”.

Take `COc1ccc(OC(C)C(=O)NCCc2nc3ccccc3[nH]2)cc1` (configuration not stated): the Potency entry is “inactive”.

As for `CC(=O)c1cccc(NC(=O)c2cc(C)nn2-c2ccccc2)c1`, the Potency entry was “inactive”.

`O=C(c1ccc2c(c1)N(Cc1ccccc1)C(=O)c1ccccc1S2(=O)=O)N1CCC(Cc2ccccc2)CC1`: the Potency entry is “inactive”.

Regarding `COCCCNC(=O)c1ccc(NC(=O)c2nsc3ccccc23)cc1`, the Potency result is “inactive”.

In the case of `O=C(CSc1nnc(-c2ccco2)n1Cc1ccccc1)NC(=O)NCc1ccco1`, the Potency result is “inactive”.

For `CC(C)NC(=O)C(=O)N/N=C/c1ccco1`, the Potency entry is “inactive”.

On to `COc1ccc(NC(=O)CCCC(=O)c2ccccc2)cc1`, for which the Potency entry is “inactive”.

Consider `O=C(CSc1nc(-c2ccco2)cc(C(F)(F)F)n1)NCc1cccs1`, for which the Potency entry is “inactive”.

Take `Cc1ccc2sc(NNC(=O)c3ccc4c(c3)OCCO4)nc2c1C`: the Potency was 10 µM (active).

Regarding `COc1ccc(-n2c(=O)c3ccccc3n(Cc3ccccc3Cl)c2=O)cc1`, the Potency entry was “inactive”.

For `Cc1ccc(C)c(CNC(=O)c2cc3ccccn3n2)c1`, the Potency result is “inactive”.

`Cc1cccc(OCCSc2nc3ccc(NC(=O)COc4ccccc4C)cc3s2)c1`: the Potency result was “inactive”.

For the compound `CC(Oc1ccc(F)cc1)C(=O)Nc1ccccc1C(=O)NC1CC1` (configuration not stated), the Potency entry was “inactive”.

`Cc1nc2cc(C(F)(F)F)ccc2n1CCNc1nc(-c2cc(Cl)c(N)c(Cl)c2)cs1`: the Potency is 39.8 µM (active).

For the compound `Cc1cc(Oc2ccc(Cl)cc2)nc(SCC(=O)c2ccccc2)n1`, the Potency result was “inactive”.

`O=C(CN1c2ccccc2S(=O)(=O)c2ccccc21)Nc1cccc(C(F)(F)F)c1`: the Potency entry was “inactive”.

`O=C(NC1CCCCCCC1)c1cccs1`: the Potency result is “inactive”.

As for `Cc1c(C=O)c2ccccc2n1CCOc1ccccc1`, the Potency result is “inactive”.

Consider `CCN(CC)S(=O)(=O)c1ccc2c(c1)N(CC(=O)NCC(C)c1ccccc1)C(=O)CO2` (configuration not stated), for which the Potency entry was “inactive”.

`NC1=NC(c2cc(F)cc(F)c2)n2c(nc3ccccc32)N1` (configuration not stated): the Potency result is “inactive”.

Regarding `CCOCCCNC(=O)C(NC(=O)Cc1c[nH]c2ccccc12)c1ccc(OC)cc1` (configuration not stated), the Potency entry was “inactive”.

With `Cc1nc2cc(NC(=O)Nc3cccc(F)c3)ccc2n1C`, the activity, negative = inhibition was 23.6% [at 12.7 µM] (inactive).

For the compound `COc1cc(C(=O)NCc2ccncc2)cc(Br)c1OCc1ccccc1`, the Potency result is “inactive”.

For the compound `COc1ccccc1NC(=O)Cn1cnc2ccc(S(=O)(=O)N3CCC(C)CC3)cc2c1=O`, the Potency result is “inactive”.

For `CC1(C)CC(=O)c2ccc(O)cc2O1`, the Potency result is “inactive”.

For `CCOC(=O)CNC(=O)CSc1nnc(COc2ccc(Cl)cc2)n1CC`, the Potency was 20 µM (active).

`COc1cccc(CC(=O)Nc2ccc(-c3csc(C)n3)cc2)c1`: the Potency result was “inactive”.

Consider `CCCC(=O)C1=C(N(C)c2ccccc2)CC(C)(C)C(C(=O)OC)C1=O` (configuration not stated), for which the Potency result is “inactive”.

Consider `Cc1cc2nc3n(c2cc1C)CC1CC(C(=O)NCCC(C)C)N(C)C31` (configuration not stated), for which the activity, negative = inhibition is 5.1% [at 12.7 µM] (inactive).

In the case of `COc1ccccc1NS(=O)(=O)c1ccc(C(=O)N2CCN(c3ccccc3O)CC2)cc1`, the Potency was 44.7 µM (active).

Regarding `CCc1cccc(NC(=O)c2cc(-c3ccccc3)n[nH]2)c1`, the Potency entry was “inactive”.

For `Cc1cc(C(F)F)nn1CC(=O)NC1CCCCCC1`, the Potency is 79.4 µM (active).

Consider `CN(C)S(=O)(=O)c1ccc(N2CCCC2=O)c([N+](=O)[O-])c1`, for which the Potency entry was “inactive”.

On to `COc1ccc(OC)c(-n2c(-c3ccn[nH]3)n[nH]c2=S)c1`, for which the Potency is 14.1 µM (active).

As to `COc1ccc(OC)c(S(=O)(=O)N2CCCC(C(=O)N3CCC(C(N)=O)CC3)C2)c1` (configuration not stated), the Potency entry is “inactive”.

Take `CCN(CC)CCn1c2c(c(SCC(=O)Nc3ccc(C(C)C)cc3)nc1=O)CCC2`: the Potency result was “inactive”.

On to `Cc1cc(C)n(-c2ccc(C(=O)O)cc2[N+](=O)[O-])n1`, for which the Potency result was “inactive”.

As to `CCCN(C(=O)c1nc2nccc(C)n2n1)c1c(N)n(Cc2ccccc2)c(=O)[nH]c1=O`, the activity, negative = inhibition was 3.83% [at 12.7 µM] (inactive).

Turning to `CCOC(=O)c1c(C)[nH]c(C)c1S(=O)(=O)N1CCC(C(=O)Nc2ccc(C)c(Cl)c2)CC1`, the Potency result was “inactive”.

On to `CCOc1ccc(NC(=O)C2CC(=O)N=C(N)S2)cc1` (configuration not stated), for which the Potency entry was “inactive”.

For the compound `CC(C)[C@@H]1NC(=O)c2cc([N+](=O)[O-])cc(I)c2NCCC[C@@H](C(=O)NC(CC(=O)O)C(N)=O)NC(=O)[C@H](CO)NC1=O` (some centres not stated), the activity, negative = inhibition is -1.59% [at 102 µM] (inactive).

On to `Cc1ccc(NC(=O)NC(C)c2c(-n3cccc3)sc(C)c2C)c(C)c1` (configuration not stated), for which the Potency result is “inactive”.

With `CCCn1c(=O)c2[nH]c(C3CCCC3)nc2n(CCC)c1=O`, the Potency entry was “inactive”.

On to `CC1CN(CC(=O)NC(C)c2ccccc2)CC(C)O1` (configuration not stated), for which the Potency entry was “inactive”.

As for `COc1ccc(-c2cc(C(F)(F)F)n3nc(-c4ccccc4)cc3n2)cc1OC`, the Potency result is “inactive”.

`O=C1NC(c2ccncc2)Nc2sc3c(c21)CCCC3` (configuration not stated): the Potency is 28.2 µM (active).

Consider `COc1ccc(OC)c(-n2c(=S)[nH]c3cc(C(=O)N4CCCCC4)ccc3c2=O)c1`, for which the Potency entry is “inactive”.

For `COc1ccc(-c2c(C)c3ccc(O)c(CN4CCCC4)c3oc2=O)cc1OC`, the Potency result is “inactive”.

For the compound `O=C(Nc1cccc([N+](=O)[O-])c1)Nc1ccc(Cl)cn1`, the Potency entry was “inactive”.

As to `Cn1c(=O)c2c(SCC(=O)N3CCc4ccccc43)nc(-c3ccc(Cl)cc3)nc2n(C)c1=O`, the Potency entry is “inactive”.

Consider `O=C(NCc1ccc(Cl)cc1)c1cc2c(nc3sccn32)s1`, for which the Potency was 35.5 µM (active).

As to `Cc1ccc(-c2nc(CS(=O)(=O)CC(=O)NCc3ccc4c(c3)OCO4)c(C)o2)cc1`, the Potency result is “inactive”.

With `N#C/C=C1\Sc2ccccc2C(=O)N1CC(=O)N1CCN(S(=O)(=O)c2ccccc2)CC1`, the Potency was 70.8 µM (active).

On to `CCN1CCN(CCCNC(=O)c2cnn(-c3ccc(C)cc3C)c2C2CCN(C(=O)OC(C)(C)C)CC2)CC1`, for which the Potency entry is “inactive”.

Regarding `Cc1ccccc1CCNC(=O)C1CCN(c2nc3ccccc3nc2C(F)(F)F)CC1`, the Potency result was “inactive”.

For `Oc1ccc(C2Nc3cccc4cccc(c34)N2)cc1`, the Potency is 25.1 µM (active).

For the compound `CO/N=C(\C(=O)N[C@@H]1C(=O)N2C(C(=O)O)=C(COC(C)=O)CS[C@H]12)c1csc(N)n1` (stereo in doubt), the Potency entry is “inactive and 44.7 µM (active)”.

As for `COc1cc(/C=N/NC(=O)c2cccnc2)ccc1OC(=O)c1cccc(Br)c1`, the Potency result is “inactive”.

With `COc1ccc2cc(S(=O)(=O)Nc3ccccn3)ccc2c1`, the Potency result is “inactive”.

Take `O=C(NCc1cccnc1)C(=O)Nc1nc(-c2ccccc2)cs1`: the Potency entry is “inactive”.

As for `O=C1CC[C@H](O)CCN1[C@H](CSc1ccc(Br)cc1)Cc1ccccc1`, the activity, negative = inhibition was 11.1% [at 2.33 µM] (inactive).

With `Cc1nc(CN(C)C(=O)CC2C(=O)NCCN2Cc2ccc(F)cc2)cs1` (configuration not stated), the Potency is 44.7 µM (active).

In the case of `O=C(NCc1ccc2c(c1)CCN2C(=O)c1ccccc1)c1ccccc1`, the Potency entry was “inactive”.

With `Cc1ccc(Cn2c(=O)n(CCCC(=O)NCc3ccccc3Cl)c(=O)c3ccccc32)cc1`, the Potency result was “inactive”.

Turning to `COc1ccccc1N1N=C(c2cccs2)CC1c1ccccc1` (configuration not stated), the activity, negative = inhibition is 16.2% [at 102 µM] (inactive).

With `COc1ccc(C(=O)NC(=O)CSc2nnc(-c3ccco3)n2-c2ccccc2)cc1`, the Potency was 89.1 µM (active).

With `c1n[nH]c(NCc2ccc3c(c2)OCO3)n1`, the Potency result is “inactive”.

As to `CCc1cc(-c2n[nH]c(=S)n2CC(C)C)cs1`, the Potency was 1.78 µM (active).

For `CN=C1C=C/C(=N/N=c2\ccn(O)cc2C)C=C1C`, the Potency is 7.94 µM (active).

Regarding `COc1cccc(NC(=S)NCCCN2CCOCC2)c1`, the Potency entry is “inactive”.

For the compound `C[C@@]12C(=O)N(c3cccc(Br)c3)C(=O)N1[C@H](c1ccc(Cl)cc1)[C@@H]1C(=O)N(C3CCCCC3)C(=O)[C@@H]12`, the activity, negative = inhibition was -8.19% [at 102 µM] (inactive).

In the case of `Cc1ccc(-c2nc(-c3ccncc3)no2)c(C)c1`, the Potency entry was “inactive”.

`COc1ccccc1CNS(=O)(=O)CC12CCC(CC1=O)C2(C)C` (configuration not stated): the Potency entry was “inactive”.

For `CCOC(=O)c1c(S(=O)(=O)N2CCCC(C(=O)NCc3cccc(C)c3)C2)c(C)n(C)c1C` (configuration not stated), the Potency result was “inactive”.

`N#CCCN(C(=O)COC(=O)c1ccc(S(=O)(=O)N2CCCCCC2)cc1)c1ccccc1`: the Potency result is “inactive”.

Consider `Cc1ccc(NC(=S)NCCc2ccc(Cl)cc2)c(C)c1`, for which the Potency entry is “inactive”.

Turning to `Cc1ncc(CO)c(/C=N/NC(=O)c2cccc(S(=O)(=O)N3CCCC3)c2)c1O`, the Potency result was “inactive”.

As to `COc1ccc(CNC(=O)c2cc3cccc(OC)c3oc2=O)cc1`, the Potency result is “inactive”.

As to `O=c1[nH]c(-c2cccs2)nc2ccccc12`, the Potency result was “inactive”.

As to `Cc1cc(C)c(OCCN2CC(C)OC(C)C2)c(Br)c1` (configuration not stated), the Potency was 8.91 µM (active).

With `COc1ccc(NC(=O)C2CCN(S(=O)(=O)c3ccc4[nH]c(=O)oc4c3)CC2)c(OC)c1`, the Potency entry is “inactive”.

In the case of `Cc1ccc(NC(=S)NCc2ccccc2Cl)c(C)c1`, the Potency result is “inactive”.

For the compound `Cc1cccc(C(=O)NCC(=O)OCC(=O)N(C)CC(=O)Nc2ccccc2Cl)c1`, the Potency result was “inactive”.

As to `COc1ccccc1NC(=O)CCC(=O)OC(C)C(=O)c1ccccc1` (configuration not stated), the Potency entry is “inactive”.

On to `O=C1C=C(c2cccc(Br)c2)C[C@@H](c2ccc(F)cc2)C1`, for which the activity, negative = inhibition is -5.82% [at 0.501 µM] (inactive).

On to `CN(Cc1ccccc1F)C(=O)C(Cc1ccccc1)NC(=O)c1ccccc1` (configuration not stated), for which the Potency entry is “inactive”.

Turning to `CC(=O)Nc1ccc(NC(=O)c2sc3nc4c(c(-c5ccc(C)cc5)c3c2N)CCC4)cc1`, the Potency result was “inactive”.
